Bioassay records as filed in PubChem.
Compounds with a hit are over-represented: about 1.1% of the library has one in this group of screens.
Integrin act MD – activates integrin-mediated alleviation for muscular dystrophy; alpha7betagal myoblasts, beta-gal FDG fluorescence, 48 h; Potency, µM (highest dose often 38.3 µM), without a hit: at the top dose activation, hits mostly activators; 350,000 tested, 0.064% active;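 also: potency is read from the fitted curve at half-maximal effect; 100% = response of the positive control SU9516; nearly all actives have a fitted effect of over 60% in size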
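Alpha7betagal+/- myoblasts (passage 13) were plated 16-24 hr, then exposed to compounds (1:260 dilution of DMSO stock) for 48 hours at 37C. After MPER lysis, β-galactosidase reporter activity was read as FDG fluorescence (ex 480/em 540) after 30 minutes.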
TrxR1 substrate – substrates of rat thioredoxin reductase 1; O89049; purified TrxR1 substrate turnover, NADPH consumption readout; Potency, µM (series often up to 114 µM), for the others: top-dose activity change, negative = substrate turnover; 390,000 tested, 0.01% active; AID 588456; also: potency is read from the fitted curve at half-maximal effect; nearly all actives have a fitted effect of over 50% in size
Target sequence (O89049 whole entry, looked up): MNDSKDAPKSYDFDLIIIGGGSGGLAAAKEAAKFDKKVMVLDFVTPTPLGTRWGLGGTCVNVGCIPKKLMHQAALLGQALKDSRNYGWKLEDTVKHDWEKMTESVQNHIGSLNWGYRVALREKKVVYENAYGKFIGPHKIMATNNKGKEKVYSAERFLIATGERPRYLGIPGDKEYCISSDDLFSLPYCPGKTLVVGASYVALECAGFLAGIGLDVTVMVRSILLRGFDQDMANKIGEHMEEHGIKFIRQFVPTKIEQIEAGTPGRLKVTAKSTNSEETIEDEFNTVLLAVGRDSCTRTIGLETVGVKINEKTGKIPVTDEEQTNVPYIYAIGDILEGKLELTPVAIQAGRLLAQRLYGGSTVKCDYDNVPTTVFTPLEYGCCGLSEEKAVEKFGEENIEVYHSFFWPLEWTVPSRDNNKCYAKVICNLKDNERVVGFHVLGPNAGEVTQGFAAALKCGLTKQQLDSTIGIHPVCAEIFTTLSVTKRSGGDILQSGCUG
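Rat TrxR1, dispensed at 90 nM, was prereduced with 400 uM NADPH (final) for 5 min at ~22 deg C, then incubated with compound 15 min before 400 uM selenite. A first-read NADPH fluorescence drop versus no-compound background flagged substrates.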
LDHA block – inhibitors of human lactate dehydrogenase A; P00338; purified LDHA, NADH/diaphorase-resazurin fluorescence; stronger effect = lower value; activity change, % (values are at about 110 or 230 µM); 480,000 tested, 0.15% active; in the data active = activity change below about -30%; inconclusive = mostly about -25% to -30%;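 also: plate controls were DMSO wells for no effect and wells without enzyme for full effect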
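LDH5 2 nM; NADH 0.06 mM, pyruvate 0.2 mM; 200 mM Tris pH 7.4, EDTA, Tween-20; 5 min RT. Detection: diaphorase 0.133 mg/mL + resazurin 37 µM, fluorescence ex540/em590 at 0 and 20 min; normalized to enzyme-free and DMSO wells.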
PI4K2A inh – inhibitors of human PI4K2A; Q9BTU6; purified PI4K2A, ADP-Glo luminescence, 1 h; stronger effect = lower value; activity change, negative = inhibition, % at 76.9 µM; 420,000 tested, 0.13% active; in the data active = activity change below about -50%; inconclusive = mostly about -30% to -49%;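 also: -100% = wells without enzyme as full effect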
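Compounds are screened against recombinant PI4K2A using PI as substrate and ATP, the latter dispensed at 300 microM. Reactions run one hour at ambient temperature before ADP-Glo detection; full inhibition defined by wells lacking enzyme.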
TrxR1 inh – inhibitors of rat thioredoxin reductase 1 | O89049 | recombinant rTrxR1, NADPH fluorescence consumption, selenite substrate | Potency, µM (highest dose often 114 µM), inactives show at the highest dose activity change, negative = inhibition, usual class: inhibitors | 390,000 tested, 1% active | AID 588453; also: potency is read from the fitted curve at half-maximal effect; nearly all actives have a fitted effect of over 65% in size
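Rat TrxR1 (90 nM in the dispensed reagent) was pre-reduced with 400 uM NADPH for 5 min at room temperature, then incubated with compound for 15 min. After 400 uM selenite was added, NADPH fluorescence (Ex 340/Em 450 nm) was followed for 8 min.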
GALK inh – inhibitors of human galactokinase. P51570. Purified GALK, Kinase-Glo residual ATP luminescence. Potency, µM (titrated, usually from 57.5 µM), without a hit: at the top dose activity change, negative = inhibition, hits mostly inhibitors. 270,000 tested, 0.007% active. AID 1868; also: potency is read from the fitted curve at half-maximal effect
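Quantitative HTS: GALK 5 nM, ATP 35 uM, galactose 100 uM, 1 h room temperature, then luciferase-based ATP detection.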
An asterisk follows results filed as active; ? = inconclusive; nt = no result shown; [ ] = dose if it differs, or a comment. Unless noted, calls follow the shape of the dose curve; as a rule, active = well fitted curve in the direction sought with a large enough effect; inconclusive = small, poorly fitted or top-dose-only effect, or another doubt; inactive = no such curve, though single readings can be large; an effect the other way counts as inactive or inconclusive. Unless noted, % is scaled to controls: 0 for no effect and ±100 for the full control effect.

SMILES	Integrin act MD	TrxR1 substrate	LDHA block	PI4K2A inh	TrxR1 inh	GALK inh
CC1(C)CC(=O)C(C(c2ccc(F)cc2)C2C(=O)CC(C)(C)CC2=O)C(=O)C1	14.5%	-5.1%[57.1 µM]	-3.2	-2.3	4.3%[57.1 µM]	0.9%
Cc1cc(C)n(CC(=O)NC2C(=O)N3C(C(=O)O)=C(CSc4nnc(C)s4)CSC23)n1 (stereo unspecified)	?	11.4%	-1.1	-7.4	-23.6%	0.4%
O=C1C(Nc2ccc(O)cc2)=C/C(=N/S(=O)(=O)c2cccs2)c2ccccc21	-65.8%	-4.5%	41.9	?	-0.3%	-18.1%
COc1ccc2[nH]c3c4c(ccc3c2c1)C(=O)C=CC4=O	-68.7%	-2.2%	7.7	-4.4	50.1µM*	0.4%
Cc1nc2ccc3nc(NC(=O)C4COc5ccccc5O4)sc3c2s1 (stereo unspecified)	11.8%	6.9%	0.5	-0.1	0.3%	-2.8%
Cc1cccc(C)c1NC(=S)NC(=O)CCc1ccccc1	9.4%	-2.0%[57.1 µM]	2.6	4.7	3.55µM*	-4.7%
N#Cc1ccccc1NCc1ccccn1	nt	nt	-0.2	nt	nt	nt
CCN(CC)S(=O)(=O)c1cccc(NC(=O)COC(=O)/C=C/c2ccco2)c1	28.6%	-10.3%	-3.7	0.7	?	3.1%
COc1cccc2sc3cc(NCc4ccc(C)o4)ccc3c(=O)c12	-6.1%	10.8%	-0.3	-0.5	79.4µM*	nt
Cc1ccnc(SCc2nc3cc(NS(=O)(=O)c4ccc(Cl)cc4)ccc3n2C)n1	nt	nt	2.5	nt	nt	nt
O=C1C(Cl)=C(N2CCCCC2)C(=O)C(Cl)=C1c1cnc(N2CCCCC2)s1	-53.1%	-2.9%	57.2	-12.2	1.78µM*	-1.0%
CCCOc1ccc(-c2nonc2NC(=O)Cc2ccc(OC)cc2)cc1	nt	nt	10.8	nt	nt	nt
C/C=C1\COC(C(=O)NCc2ccncc2)(C(F)(F)F)C=C1C=C1CCCCC1 (stereo unspecified)	11.0%	-3.5%	-2.6	4.2	17.8µM*	nt
COCCNC(=O)C1(C(F)(F)F)C/C(=C\CCO)CCCO1 (stereo unspecified)	nt	2.6%	nt	nt	7.4%[57.1 µM]	nt
CC(=O)Nc1cccc(NC(=S)Nc2cccc(Cl)c2Cl)c1	0.0%	0.5%[57.1 µM]	-2.4	-2.8	31.6µM*	-1.6%
Cc1cc2nc(CSCC(=O)Nc3cccc(C)c3C)cc(=O)n2o1	nt	nt	-3.3	nt	nt	nt
Cc1ccsc1/C=C(\C#N)c1nc(-c2ccc3ccccc3c2)cs1	nt	nt	-3.1	nt	nt	nt
CS(=O)(=O)N(Cc1cccc(CN(C(C(=O)O)c2ccccc2)S(C)(=O)=O)c1)C(C(=O)O)c1ccccc1 (stereo unspecified)	6.4%	0.8%	-4.4	6.2	50.1µM*	nt
C=CCNC(=S)N/N=C(/C)c1ccncc1	nt	nt	7.9	nt	nt	nt
Brc1ccc(C2Nc3cccc4cccc(c34)N2)o1	-9.5%	3.4%	14.9	-18.6	25.1µM*	4.3%
CCc1ccc(-c2nc(COC(=O)c3c(C)nsc3N)cs2)cc1	nt	nt	9.7	nt	nt	nt
COc1ccc(/[N+]([O-])=C/c2ccco2)cc1	7.4%	-6.6%	13.1	-23.6	56.2µM*	nt
CCOC(=O)N1C(=O)[C@](CC)(c2ccccc2)N1C(=O)OCC	-19.8%	0.6%	-4.0	0.6	3.16µM*	nt
Cc1ccc(-n2nnc(-c3nccn3C)n2)cc1	21.2%	-3.9%	0.4	-52.5*	1.8%	-6.1%
C=CCn1c(SCC(=O)N2c3ccccc3Sc3ccccc32)nnc1-c1ccco1	6.2%	5.5%[57.1 µM]	-3.5	0.3	-2.9%[57.1 µM]	-0.6%
SMILES	Integrin act MD	TrxR1 substrate	LDHA block	PI4K2A inh	TrxR1 inh	GALK inh
Cc1cc(NC(=O)CSc2nc(Cc3ccc(O)cc3)c(C)[nH]2)no1	11.2%	6.4%[57.1 µM]	-3.0	-0.5	15.8µM*	7.3%
CCCc1cc(=O)[nH]c(Nc2nc(C)c3cc(C)c(C)cc3n2)n1	nt	nt	2.4	nt	nt	nt
CC(C)(C)C(=O)NCC12C=CC(O1)C1C(=O)N(c3ccccc3)C(=O)C12 (stereo unspecified)	-58.5%	1.2%	-1.3	-5.7	17.8µM*	-0.3%
Cn1c(C(=O)N2CCN(C(=O)c3ccc(F)cc3)CC2)cc2ccccc21	nt	nt	5.9	nt	nt	nt
Cc1ccc(NC2=C(C(=O)N3CCOCC3)S(=O)(=O)c3ccccc32)cc1F	nt	nt	-1.3	nt	nt	nt
COc1ccc2c(c1)cc(C(=O)NC(C)c1ccccc1)n2C (stereo unspecified)	nt	nt	0.9	nt	nt	nt
CCCNC(=O)c1nnsc1S(=O)(=O)c1ccc(Cl)cc1	-72.1%	2.7%[57.1 µM]	-2.2	8.8	?	9.4%
COc1ccc(C2CC(c3cccs3)=NN2C(=O)CCl)cc1OC (stereo unspecified)	-56.9%	0.0%	-0.8	6.0	7.94µM*	-6.1%
O=C(/C=C/c1ccc(Br)o1)NCc1ccccc1	-28.1%	1.7%	-2.8	-22.5	3.98µM*	0.6%
CCCNC(=O)CS(=O)Cc1nc(-c2ccccc2C)oc1C (stereo unspecified)	13.8%	1.6%[57.1 µM]	-0.6	-7.2	?	1.7%
CCC1(c2ccccc2)C(=O)N(C(=O)OC(C)(C)C)N1C(=O)OC(C)(C)C (stereo unspecified)	1.3%	-3.9%	4.5	-1.2	?	nt
O=C(Cc1ccc(Cl)cc1)NN1C(=O)c2ccccc2C1=O	-15.3%	5.0%	-5.1	3.3	18.9%	-0.5%
COc1ccc(C)cc1NC(=O)Cn1nc(C(N)=O)c2ccccc2c1=O	nt	nt	-5.0	nt	nt	nt
CCOc1ccccc1N1C(=O)CC(Sc2n[nH]c(-c3ccccc3)n2)C1=O (stereo unspecified)	-37.1%	6.7%[57.1 µM]	-9.7	1.7	1µM*	-1.4%
O=C(Nc1ccc2c(c1)OCCO2)c1cc2c(s1)-c1ccc(Cl)cc1S(=O)(=O)C2	nt	nt	-3.5	nt	nt	nt
CN(C)c1ncc(C2=C(Cl)C(=O)C(N3CCCC3)=C(Cl)C2=O)s1	-58.7%	1.0%	52.5	?	2.51µM*	nt
CCCn1c(/C=C/c2ccco2)nc2ccccc21	-16.1%	13.7%	1.3	-14.0	50.1µM*	-0.7%
CC(NCc1ccccc1C#N)c1ccccc1F (stereo unspecified)	nt	nt	-20.0	nt	nt	nt
CCCNC(=O)c1nnsc1S(=O)c1ccc(Cl)cc1 (stereo unspecified)	-75.0%	6.5%[57.1 µM]	-10.5	0.7	0.562µM*	10.8%
COc1ccc(C(NC(=O)c2nc(-c3ccco3)sc2C)c2nccn2C)cc1 (stereo unspecified)	nt	nt	14.3	nt	nt	nt
COC(=O)[C@@H]1[C@@H](C#N)C2(c3ccccc3-c3ccccc32)N(c2ccc(Cl)cc2)N1C#N	-49.3%	-3.5%	-1.2	-1.8	7.94µM*	-3.5%
